“And” between values parts separate entries of the source, which are not always exact repeats. Equal entries are not always repeated. About 2,000 (36%) of roughly 5,500 compounds were called active. About 18% were inconclusive and are not listed. Cut-off read from the data, not from the text of the source: active = normalized growth mostly below about 0.91 (no sharp cut-off); inconclusive = no clear call, values can overlap the other calls; inactive = mostly above about 0.92. The list shows a part of the results.
Experiment: chemical genetic growth profiling, strain panel (AID 1159580);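 note: tested at 20 µM; growth read once vehicle control cultures reached saturation at 30 °C; 1 = growth at the plate median or of vehicle wells; lower values mean less growth of the strain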
Conditions: S. cerevisiae deletion strains, growth OD

Measured: normalized growth

COC1=CC(=O)C[C@@H](C)[C@]12Oc1c(Cl)c(OC)cc(OC)c1C2=O
inactive: locus YAL013W, strain DEP1, stronger effect = lower value 1.02 | locus YAL021C, strain ccr4, stronger effect = lower value 1.01 | locus YAL026C, strain drs2, stronger effect = lower value 0.989 | locus YAL030W, strain snc1, stronger effect = lower value 0.988 | locus YBL061C, strain skt5, stronger effect = lower value 0.972 | locus YBR009C, strain hhf1, stronger effect = lower value 0.937 | locus YBR021W, strain FUR4, stronger effect = lower value 1 | locus YBR023C, strain chs3, stronger effect = lower value 0.978 | locus YBR171W, strain sec66, stronger effect = lower value 0.961 | locus YBR229C, strain ROT2, stronger effect = lower value 0.954 | locus YBR231C, strain swc5, stronger effect = lower value 1 | locus YBR279W, strain paf1, stronger effect = lower value 0.987 | locus YCL011C, strain gbp2, stronger effect = lower value 0.963 | locus YCL016C, strain dcc1, stronger effect = lower value 0.958 | locus YCL029C, strain bik1, stronger effect = lower value 0.987 | locus YCL061C, strain MRC1, stronger effect = lower value 1 | locus YCL069W, strain vba3, stronger effect = lower value 0.979 | locus YCR088W, strain abp1, stronger effect = lower value 0.979 | locus YDL005C, strain med2, stronger effect = lower value 0.996 | locus YDL035C, strain GPR1, stronger effect = lower value 0.95 | locus YDL040C, strain nat1, stronger effect = lower value 0.995 | locus YDL074C, strain BRE1, stronger effect = lower value 1.02 | locus YDL101C, strain DUN1, stronger effect = lower value 1 | locus YDL134C, strain PPH21, stronger effect = lower value 0.97 | locus YDL185W, strain tfp1, stronger effect = lower value 0.972 | locus YDL192W, strain arf1, stronger effect = lower value 0.988 | locus YDR001C, strain nth1, stronger effect = lower value 0.982 | locus YDR069C, strain doa4, stronger effect = lower value 0.991 | locus YDR101C, strain arx1, stronger effect = lower value 0.992 | locus YDR137W, strain rgp1, stronger effect = lower value 0.954 | locus YDR150W, strain NUM1, stronger effect = lower value 0.996 | locus YDR159W, strain sac3, stronger effect = lower value 1.02 | locus YDR162C, strain NBP2, stronger effect = lower value 0.932 | locus YDR195W, strain ref2 1.03 | locus YDR297W, strain sur2, stronger effect = lower value 1 | locus YDR318W, strain mcm21, stronger effect = lower value 0.988 | locus YDR334W, strain swr1, stronger effect = lower value 0.993 | locus YDR335W, strain msn5, stronger effect = lower value 0.986 | locus YDR388W, stronger effect = lower value 1 | locus YDR392W, strain spt3, stronger effect = lower value 0.907 | locus YDR502C, strain sam2, stronger effect = lower value 0.999 | locus YEL003W, strain gim4, stronger effect = lower value 0.986 | locus YEL037C, strain rad23, stronger effect = lower value 0.984 | locus YEL061C, strain CIN8 (second series), stronger effect = lower value 0.977 | locus YEL061C, strain CIN8, stronger effect = lower value 0.996 | locus YER015W, strain faa2, stronger effect = lower value 0.971 | locus YER016W, strain bim1, stronger effect = lower value 0.971 | locus YER110C, stronger effect = lower value 0.989 | locus YER111C, strain swi4, stronger effect = lower value 0.979 | locus YER155C, strain BEM2 (second series), stronger effect = lower value 1.01 | locus YER155C, strain BEM2, stronger effect = lower value 1.01 | locus YER167W, strain BCK2, stronger effect = lower value 0.981 | locus YFR010W, strain ubp6, stronger effect = lower value 0.987 | locus YGL078C, strain dbp3, stronger effect = lower value 0.987 | locus YGL086W, strain mad1, stronger effect = lower value 0.994 | locus YGL167C, strain pmr1, stronger effect = lower value 0.97 | locus YGL173C, strain kem1, stronger effect = lower value 0.984 | locus YGL227W, strain vid30, stronger effect = lower value 0.978 | locus YGL240W, strain doc1, stronger effect = lower value 1.01 | locus YGL248W, strain PDE1, stronger effect = lower value 1.01 | locus YGL253W, strain hxk2, stronger effect = lower value 0.994 | locus YGR078C, strain PAC10, stronger effect = lower value 1.01 | locus YGR135W, strain pre9, stronger effect = lower value 1.01 | locus YGR229C, strain SMI1, stronger effect = lower value 0.978 | locus YGR252W, strain gcn5, stronger effect = lower value 0.992 | locus YHR013C, strain ard1, stronger effect = lower value 0.975 | locus YHR027C, strain rpn1, stronger effect = lower value 0.975 | locus YHR030C, strain SLT2, stronger effect = lower value 0.988 and 1.01 | locus YHR079C, strain IRE1 (second series), stronger effect = lower value 0.995 | locus YHR079C, strain IRE1, stronger effect = lower value 1.01 | locus YHR094C, strain hxt1, stronger effect = lower value 0.988 | locus YHR129C, strain ARP1, stronger effect = lower value 0.996 | locus YHR142W, strain chs7, stronger effect = lower value 0.934 | locus YHR200W, strain rpn10, stronger effect = lower value 0.983 | locus YIL066C, strain RNR3, stronger effect = lower value 0.937 | locus YIL073C, strain SPO22, stronger effect = lower value 0.997 | locus YIL125W, strain kgd1, stronger effect = lower value 0.986 | locus YIR030C, strain dcg1, stronger effect = lower value 1.01 | locus YJL092W, strain hpr5, stronger effect = lower value 0.987 | locus YJL095W, strain BCK1 (second series), stronger effect = lower value 0.977 | locus YJL095W, strain BCK1, stronger effect = lower value 1.06 and 1.01 | locus YJL115W, strain asf1, stronger effect = lower value 0.981 | locus YJL129C, strain trk1, stronger effect = lower value 0.964 | locus YJL134W, strain LCB3, stronger effect = lower value 0.987 | locus YJL154C, strain vps35, stronger effect = lower value 0.983 | locus YJL164C, strain tpk1, stronger effect = lower value 0.964 | locus YJL166W, strain qcr8, stronger effect = lower value 1 | locus YJL168C, strain set2, stronger effect = lower value 0.989 | locus YJL187C, strain SWE1 (second series), stronger effect = lower value 1.03 | locus YJL187C, strain SWE1, stronger effect = lower value 0.983 | locus YJR043C, strain POL32, stronger effect = lower value 0.964 | locus YJR066W, strain TOR1, stronger effect = lower value 0.969
